Where “and” joins values, the source holds several entries; their conditions need not be identical. Equal entries are not always repeated. Results filed as inconclusive are left out. Unmarked numbers belong to inactive results. Calls of active or inactive are those of the source. The call rests on the fitted dose curve; in most records, active means well fitted curve in the direction sought with a large enough effect; inconclusive means small, poorly fitted or top-dose-only effect, or another doubt; inactive means no such curve, though single readings can be large; an effect the other way counts as inactive or inconclusive. Non-standard residues stand in square brackets, D forms with d. Residues, ends and D or L forms follow the SMILES beside them. *: point of attachment. Nva = CCC[C@H](N)C(=O)O; Cbz = O=C(OCc1ccccc1)*
How the values were obtained:
[1] = target: Cellular tumor antigen p53 (Homo sapiens) (UniProt P04637); assay: Primary qHTS for small molecule compounds that upregulate eGFP-tagged delta133p53alpha (in N-terminal) cells. (AID 2060322); conditions: NCI-H358 eGFP-delta133p53alpha fluorescence, 24 h; activation: stronger effect = higher value; further: nearly all actives have a fitted effect of over 75% in size;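 on activation: cells pre-induced with doxycycline then dosed without doxycycline; series mostly up to about 56 µM; 0% = DMSO vehicle and 100% = reference activator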
Chain of Cellular tumor antigen p53 (Homo sapiens) (P04637 whole entry, looked up): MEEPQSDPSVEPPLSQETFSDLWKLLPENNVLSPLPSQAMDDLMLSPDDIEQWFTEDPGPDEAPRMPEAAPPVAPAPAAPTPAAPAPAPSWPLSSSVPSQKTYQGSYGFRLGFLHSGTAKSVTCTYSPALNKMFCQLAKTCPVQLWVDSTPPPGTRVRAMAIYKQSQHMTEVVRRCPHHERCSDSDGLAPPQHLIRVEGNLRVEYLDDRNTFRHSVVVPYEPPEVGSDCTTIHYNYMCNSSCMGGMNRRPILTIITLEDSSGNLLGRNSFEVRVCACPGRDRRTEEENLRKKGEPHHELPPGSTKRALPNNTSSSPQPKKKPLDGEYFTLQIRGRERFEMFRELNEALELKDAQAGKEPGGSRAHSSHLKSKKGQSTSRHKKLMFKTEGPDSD
Method in brief: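 NCI-H358 cells pre-induced 24 h with 10 ng/ml doxycycline for eGFP-delta133p53alpha, plated dox-free and exposed 24 h at 37C to titrated compounds. Fixed, Hoechst-stained; gated GFP peak intensity by laser scanning cytometry, normalized to DMSO (0%) and 57.5 uM 5-azacytidine (100%).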

[2] = BET inhibitor-based combinations targeting novel dependencies in MECOM-rearranged (r) AML: SET-2 cell line (AID 2202231); conditions: SET-2 AML cells viability, CellTiter-Glo luminescence, 48 h; viability: stronger effect = lower value, concentration not given here; further: nearly all actives have a fitted effect of over 35% in size;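 on viability: plate controls were DMSO treated cells for no effect and wells without cells for full effect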
Method in brief: (§1)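 Luminescent ATP readout (CellTiter-Glo) after 48 hr drug exposure gives viability. Curves span 11 concentrations and are normalized to DMSO and empty wells. Activity is reported as area under the curve and its Z-transform within each cell line.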

[3] = BET inhibitor-based combinations targeting novel dependencies in MECOM-rearranged (r) AML: OCI-AML3 cell line (AID 2202232); conditions: Potency: OCI-AML3 viability; further: nearly all actives have a fitted effect of over 35% in size
Method in brief: as §1

[4] = BET inhibitor-based combinations targeting novel dependencies in MECOM-rearranged (r) AML: HNT-34 cell line (AID 2202234); further: nearly all actives have a fitted effect of over 35% in size
Method in brief: (§2)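 Luminescent ATP readout (CellTiter-Glo, 15 min at room temperature) after 48 hr drug exposure gave viability. Dose-response curves, normalized to DMSO and empty-well controls, were summarized as area under the curve and its mean-centred Z-score.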

[5] = BET inhibitor-based combinations targeting novel dependencies in MECOM-rearranged (r) AML: UCSD-AML1 cell line (AID 2202235); further: nearly all actives have a fitted effect of over 40% in size
Method in brief: as §2

[6] = BET inhibitor-based combinations targeting novel dependencies in MECOM-rearranged (r) AML: AML-191 cell line (AID 2202236; further: nearly all actives have a fitted effect of over 35% in size)
Method in brief: as §1

[7] = BET inhibitor-based combinations targeting novel dependencies in MECOM-rearranged (r) AML: AML-194 cell line (AID 2202237; further: nearly all actives have a fitted effect of over 40% in size)
Method in brief: as §1

[8] = BET inhibitor-based combinations targeting novel dependencies in MECOM-rearranged (r) AML: MV-4-11 cell line (AID 2202233); further: nearly all actives have a fitted effect of over 45% in size
Method in brief: as §2
Potency means the concentration at half of the fitted maximal effect.

Row | SMILES | activation [1] | viability [2] [%] | Potency [3] | Potency [4] | Potency [5] | Potency [6] | Potency [7] | Potency [1] | Potency [2] | Potency [8]
1 | O=[N+]([O-])c1cncn1CCN1CCOCC1 | -23.4% | 112 | inactive | inactive | inactive | inactive | inactive | – | – | –
2 | Cc1ccc(C(=O)Nc2ccc(CN3CCN(C)CC3)c(C(F)(F)F)c2)cc1C#Cc1cnc2cccnn12 | – | – | 1.86 µM (active) | 0.0083 µM (active) | 2.63 µM (active) | 0.934 µM (active) | 1.48 µM (active) | 7.69 µM (active) and 10.7 µM (active) | 7.42 µM (active) | –
3 | COc1cc(C(=O)NS(=O)(=O)c2ccccc2C)ccc1Cc1cn(C)c2ccc(NC(=O)OC3CCCC3)cc12 | 105% | 119 | inactive | inactive | inactive | inactive | inactive | – | – | –
4 | OC(Cn1cncn1)(Cn1cncn1)c1ccc(F)cc1F | 6.21% and 14.6% | 116 | inactive | – | inactive | inactive | inactive | – | – | inactive
5 | Nc1nc(N)nc(-c2cc(Cl)ccc2Cl)n1 | 2.82% and 12% | 105 | inactive | inactive | inactive | inactive | inactive | – | – | –
6 | COCCCOc1cc(C[C@@H](C[C@H](N)[C@@H](O)C[C@H](C(=O)NCC(C)(C)C(N)=O)C(C)C)C(C)C)ccc1OC | -7.53% and 23.3% | 124 | inactive | inactive | inactive | inactive | inactive | – | – | –
7 | COc1cc(F)c(C(C)C)cc1-c1ccc(C(F)(F)F)cc1CN1C(=O)O[C@H](c2cc(C(F)(F)F)cc(C(F)(F)F)c2)[C@@H]1C | -9.08% | 105 | inactive | inactive | inactive | inactive | – | – | – | –
8 | C[C@@H](Oc1cc(-n2cnc3ccc(CN4CCN(C)CC4)cc32)sc1C(N)=O)c1ccccc1C(F)(F)F | 2.47% | – | 0.0468 µM (active) | – | – | 0.0934 µM (active) | – | – | 0.105 µM (active) | 0.105 µM (active)
9 | CC(C(C)N1CC(=O)NC(=O)C1)N1CC(=O)NC(=O)C1 (configuration not stated) | 25.1% | 107 | 5.9 µM (active) | – | – | 9.34 µM (active) | inactive | – | – | 1.18 µM (active)
10 | CN(N=O)C(=O)N[C@@H]1[C@@H](O)[C@H](O)[C@@H](CO)O[C@@H]1O | -14.1% | 101 | inactive | – | inactive | – | inactive | – | – | inactive
11 | O=C(Nc1cc(Cl)cc2c1[nH]c1cnccc12)c1cccnc1 | 15.9% | 102 | inactive | – | inactive | inactive | inactive | – | – | inactive
12 | CCCc1nc2c(C)cc(-c3nc4ccccc4n3C)cc2n1Cc1ccc(-c2ccccc2C(=O)O)cc1 | -6.69% and 11.8% | 120 | inactive | – | – | inactive | – | – | – | inactive
13 | CCCCCNC(=O)N1CCC(CN(Cc2ccc(Cl)cc2)Cc2ccc([N+](=O)[O-])s2)C1 (configuration not stated) | -3.18% | – | 18.6 µM (active) | – | inactive | – | inactive | – | 20.9 µM (active) | 20.9 µM (active)
14 | CCC[C@@H](C=O)NC(=O)[C@H](CC(C)C)NC(=O)[C@H](CC(C)C)NC(=O)OCc1ccccc1 (Cbz-Leu-Leu-[Nva]-aldehyde) | – | – | 2.35 µM (active) | 2.63 µM (active) | 3.32 µM (active) | 2.95 µM (active) | 2.63 µM (active) | 5.44 µM (active) | 2.09 µM (active) | –
15 | CN1C(=O)C[C@H](C(=O)N[C@@H](Cc2cnc[nH]2)C(=O)N2CCC[C@@H]2C(N)=O)NC1=O | 8.59% | 98.4 | 18.6 µM (active) | – | inactive | 20.9 µM (active) | inactive | – | – | –
16 | C[C@]1(c2nc3c(C(N)=O)cccc3[nH]2)CCCN1 | 53.7% | 113 | 8.33 µM (active) | – | inactive | inactive | inactive | – | – | –
17 | CCCNS(=O)(=O)Nc1ncnc(OCCOc2ncc(Br)cn2)c1-c1ccc(Br)cc1 | -5.9% | 97.8 | inactive | – | – | – | inactive | – | – | –
18 | CCc1cc(Nc2nccc(-c3c(-c4ccc(OC)c(C(=O)Nc5c(F)cccc5F)c4)nc4ccccn34)n2)c(OC)cc1N1CCC(N2CCN(S(C)(=O)=O)CC2)CC1 | 14.2% and 2.68% | 113 | inactive | – | 10.5 µM (active) | 11.8 µM (active) | 11.8 µM (active) | – | – | –
